Test [1] has as its system PRMT1 (protein arginine N-methyltransferase 1). Briefly: PRMT1 binders on small-molecule microarrays, primary screen, biochemical, small-molecule microarray, 635 nm fluorescence (AID 1088).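 Note: binding of Prmt1 protein to compounds spotted on small-molecule microarray slides.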 The following applies: small-molecule microarray binding, higher = more signal.
Test [2] can be described thus: yeast growth modulation, basal conditions, primary screen, YJM789 clinical isolate, OD600, 24 h (AID 1089).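 Note: growth of clinical yeast isolate S. cerevisiae YJM 789 seeded 1000 cells per well; test concentration not given here.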 The following applies: S. cerevisiae YJM789 growth, higher = more signal, called active from +8 up or from −8 down.
Test [3] is described as follows: fission yeast growth modulation, primary screen, strain 972, OD600, 24 h, no modulator (AID 1090).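 Note: basal condition with compound alone and no growth modifier present; test concentration not given here.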 The following applies: S. pombe 972 growth, higher = more signal, called active from +8 up or from −8 down.
A short description of test [4]: S. cerevisiae growth modulation with rapamycin, primary screen, strain BY4716, OD600, 96 h (AID 1091). Note: test concentration not given here. The following applies: higher = more signal, called active from +8 up or from −8 down.
Test [5] has as its target Torsin-1A-interacting protein 2 (Homo sapiens) (UniProt Q8NFQ8). As to the kind of experiment: LULL1 binders on small-molecule microarray, primary screen, cell lysate, human LULL1 lysate, 635/667 nm fluorescence (AID 1092).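 Note: probe is lysate of COS7 cells overexpressing human LULL1; score merges per-feature 667 nm fluorescence with signal-to-noise.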 Conditions: hLULL1 lysate binding, 635 nm fluorescence, higher = more signal.
Test [6] can be described thus: E. coli growth modulation, two-sided OD650, primary screen, E. coli filamentation project, strain DRC41, 24 h (AID 1093).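 Note: MC1000 strain lacking acrAB efflux and sulA so SOS filamentation is blocked; test concentration not given here.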 Conditions: OD650, 24 h, higher = more signal, called active from +8 up or from −8 down.
A short description of test [7]: small-molecule microarray binders of probe aLefty2, primary screen, biochemical, biotinylated probe, 635/667 nm fluorescence (AID 1094).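 Note: score merges spot fluorescence near 667 nm with spot signal-to-noise ratio.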 The following applies: higher = more signal.
In test [8] the test system is Noggin (protein binding on small-molecule microarray). Briefly: Noggin binders on small-molecule microarray, primary screen, biochemical, 635/667 nm fluorescence (AID 1095).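 Note: score merges 667 nm feature fluorescence with signal to noise over triplicate slides.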 The following applies: 635 nm fluorescence, higher = more signal.
Test [9] deals with Neurogenic locus notch homolog protein 3 (Homo sapiens) (UniProt Q9UM47). Briefly: NOTCH3 binders on small-molecule microarray, primary screen, biochemical, 635/667 nm fluorescence (AID 1096). Conditions: NOTCH3 binding, 635 nm fluorescence, higher = more signal.
Test [10] is described as follows: small-molecule microarray binders of probe aEGFR, primary screen, biochemical, biotinylated probe, 635/667 nm fluorescence (AID 1097).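 Note: probe is a biotinylated anti-EGFR antibody binding compounds printed on slides; score combines fluorescence near 667 nm and signal to noise of each spot.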 The following applies: higher = more signal.
Test [11] deals with Plasmodium falciparum Sir2 (PF13_0152, Sir2A). As to the kind of experiment: pfSir2 binders on small-molecule microarrays, primary screen, biochemical, small-molecule microarray, 635 nm fluorescence (AID 1098).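 Note: score merges spot fluorescence intensity with its signal-to-noise ratio.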 The following applies: small-molecule microarray binding, fluorescence 635 nm; higher = more signal.
Test [12] in a line: small-molecule microarray binders of probe aDKK1, primary screen, biochemical, biotinylated probe, 635/667 nm fluorescence (AID 1099).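 Note: score merges 667nm spot fluorescence with signal to noise across triplicate slides; reference of the scale not given here.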 The following applies: higher = more signal.
Test [13] in a line: small-molecule microarray binders of probe aCHRDL2, primary screen, biochemical, biotinylated probe, 635/667 nm fluorescence (AID 1100). Conditions: higher = more signal.
The nature of test [14]: splicing luciferase reporter signal modulators, primary screen, spliceosome inhibition project, cell-based, HEK293, splice +/- reporter (AID 1101).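 Note: HEK293 cells carrying a splicing-competent luciferase reporter gene; test concentration not given here.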 The following applies: luminescence, 24 h, higher = more signal, called active from +8 up or from −8 down.
The target of test [15] is Fibroblast growth factor 10 (Homo sapiens) (UniProt O15520). As to the kind of experiment: FGF10 binders on small-molecule microarrays, primary screen, biochemical, small-molecule microarray, 635 nm fluorescence (AID 1102). The following applies: FGF10 binding, fluorescence 635 nm, higher = more signal.
The test system of test [16] is glycogen synthase kinase-3 (GSK3A per assay name; protocol says GSK3B). Briefly: GSK3 binders on small-molecule microarrays, primary screen, biochemical, small-molecule microarray, 635 nm fluorescence, GSK3A (AID 1103). Note: the record names both GSK3A and GSK3B. Conditions: small-molecule microarray binding, fluorescence 635 nm; higher = more signal.
Test [17] addresses Epidermal growth factor receptor (Homo sapiens) (UniProt P00533). Briefly: EGFR binders on small-molecule microarrays, primary screen, biochemical, small-molecule microarray, 635 nm fluorescence (AID 1104).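 Note: score merges 667 nm emission intensity with spot signal to noise over triplicate slides.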 Conditions: EGFR binding, higher = more signal.
Test [18] concerns the target Follistatin-related protein 3 (Homo sapiens) (UniProt O95633). As to the kind of experiment: FSTL3 binders on small-molecule microarrays, primary screen, biochemical, small-molecule microarray, 635 nm fluorescence (AID 1105).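 Note: score merges emission near 667 nm and signal to noise per printed spot across three slides.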 The following applies: FSTL3 binding, higher = more signal.
In test [19] the target is Dickkopf-related protein 1 (Homo sapiens) (UniProt O94907). As to the kind of experiment: DKK1 binders on small-molecule microarrays, primary screen, biochemical, small-molecule microarray, 635 nm fluorescence scan (AID 1106).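 Note: score merges emission near 667 nm with signal to noise over three replicate slides.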 Conditions: DKK1 binding, higher = more signal.
For test [20], the system named is Inhibin beta A chain (activin A). Briefly: INHBA (activin A) binders on microarrays, primary screen, biochemical, small-molecule microarray, 635 nm fluorescence scan (AID 1107).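 Note: mouse activin A protein probed at 4.33 µg/mL on printed slides; score merges bound-protein fluorescence near 667 nm with spot signal-to-noise.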 Conditions: small-molecule microarray binding, higher = more signal.

The source made the active and inactive calls.

Chain of Follistatin-related protein 3 (Homo sapiens) (O95633 whole entry, looked up): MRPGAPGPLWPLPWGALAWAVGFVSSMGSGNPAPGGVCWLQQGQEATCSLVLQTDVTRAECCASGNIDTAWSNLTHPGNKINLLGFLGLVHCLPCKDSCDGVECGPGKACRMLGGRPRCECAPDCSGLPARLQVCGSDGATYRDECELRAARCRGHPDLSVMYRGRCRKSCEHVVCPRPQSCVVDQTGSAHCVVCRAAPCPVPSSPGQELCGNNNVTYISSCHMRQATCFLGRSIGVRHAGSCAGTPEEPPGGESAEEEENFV
Chain of Dickkopf-related protein 1 (Homo sapiens) (O94907 whole entry, looked up): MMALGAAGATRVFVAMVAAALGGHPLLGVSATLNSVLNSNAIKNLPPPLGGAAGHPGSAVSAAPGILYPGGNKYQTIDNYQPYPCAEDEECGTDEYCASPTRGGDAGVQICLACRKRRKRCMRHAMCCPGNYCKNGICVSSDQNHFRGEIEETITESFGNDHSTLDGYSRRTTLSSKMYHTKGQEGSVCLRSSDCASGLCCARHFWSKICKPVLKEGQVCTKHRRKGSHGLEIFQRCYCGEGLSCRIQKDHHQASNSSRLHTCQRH
Chain of Epidermal growth factor receptor (Homo sapiens) (P00533 whole entry, looked up): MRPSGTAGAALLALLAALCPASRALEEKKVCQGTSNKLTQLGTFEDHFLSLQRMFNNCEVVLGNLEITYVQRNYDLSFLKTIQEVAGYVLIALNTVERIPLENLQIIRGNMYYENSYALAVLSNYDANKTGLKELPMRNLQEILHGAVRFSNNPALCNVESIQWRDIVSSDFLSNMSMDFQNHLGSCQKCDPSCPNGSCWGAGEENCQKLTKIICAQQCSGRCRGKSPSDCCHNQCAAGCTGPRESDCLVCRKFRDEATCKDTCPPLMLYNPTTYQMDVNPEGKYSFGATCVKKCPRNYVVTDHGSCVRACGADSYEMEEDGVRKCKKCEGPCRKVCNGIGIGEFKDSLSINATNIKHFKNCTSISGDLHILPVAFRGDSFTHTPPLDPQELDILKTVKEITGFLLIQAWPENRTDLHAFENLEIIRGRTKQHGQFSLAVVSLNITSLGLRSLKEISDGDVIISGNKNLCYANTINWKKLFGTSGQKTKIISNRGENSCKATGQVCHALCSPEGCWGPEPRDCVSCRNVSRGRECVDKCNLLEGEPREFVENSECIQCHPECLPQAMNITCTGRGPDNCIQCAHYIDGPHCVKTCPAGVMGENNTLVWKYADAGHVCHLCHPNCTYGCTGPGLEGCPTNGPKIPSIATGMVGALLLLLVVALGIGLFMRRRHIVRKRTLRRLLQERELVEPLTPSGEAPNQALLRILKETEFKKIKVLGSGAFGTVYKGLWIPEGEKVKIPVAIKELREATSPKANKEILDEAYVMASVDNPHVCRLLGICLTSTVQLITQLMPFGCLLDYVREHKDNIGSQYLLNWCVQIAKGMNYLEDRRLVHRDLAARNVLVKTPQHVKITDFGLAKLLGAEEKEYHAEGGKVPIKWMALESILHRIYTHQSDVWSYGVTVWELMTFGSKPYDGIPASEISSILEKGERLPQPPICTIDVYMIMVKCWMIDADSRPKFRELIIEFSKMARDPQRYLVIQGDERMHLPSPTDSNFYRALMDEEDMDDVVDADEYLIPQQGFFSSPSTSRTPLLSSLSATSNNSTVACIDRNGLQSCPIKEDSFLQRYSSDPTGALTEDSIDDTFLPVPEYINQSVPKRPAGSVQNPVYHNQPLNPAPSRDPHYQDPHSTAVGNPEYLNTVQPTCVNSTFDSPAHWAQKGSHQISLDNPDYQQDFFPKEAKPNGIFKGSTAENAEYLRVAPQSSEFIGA
Chain of Fibroblast growth factor 10 (Homo sapiens) (O15520 whole entry, looked up): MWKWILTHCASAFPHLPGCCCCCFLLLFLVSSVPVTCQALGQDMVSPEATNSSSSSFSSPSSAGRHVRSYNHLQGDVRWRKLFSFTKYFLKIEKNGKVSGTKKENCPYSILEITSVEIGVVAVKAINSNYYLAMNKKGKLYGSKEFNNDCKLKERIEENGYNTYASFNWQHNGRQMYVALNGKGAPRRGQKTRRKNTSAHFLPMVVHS
Chain of Torsin-1A-interacting protein 2 (Homo sapiens) (Q8NFQ8 whole entry, looked up): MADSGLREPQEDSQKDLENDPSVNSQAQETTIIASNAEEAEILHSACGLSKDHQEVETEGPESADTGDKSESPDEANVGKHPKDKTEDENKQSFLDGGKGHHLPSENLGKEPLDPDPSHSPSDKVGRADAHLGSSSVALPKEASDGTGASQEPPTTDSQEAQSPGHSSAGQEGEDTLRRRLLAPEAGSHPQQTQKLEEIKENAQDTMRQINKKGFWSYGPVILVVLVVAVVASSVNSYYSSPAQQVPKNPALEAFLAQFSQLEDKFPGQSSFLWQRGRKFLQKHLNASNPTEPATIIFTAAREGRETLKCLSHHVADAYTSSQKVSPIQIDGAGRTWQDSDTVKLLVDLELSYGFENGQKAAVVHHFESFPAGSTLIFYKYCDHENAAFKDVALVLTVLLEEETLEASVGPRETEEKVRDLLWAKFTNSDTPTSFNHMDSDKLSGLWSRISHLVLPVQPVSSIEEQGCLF
Chain of Neurogenic locus notch homolog protein 3 (Homo sapiens) (Q9UM47 whole entry, looked up): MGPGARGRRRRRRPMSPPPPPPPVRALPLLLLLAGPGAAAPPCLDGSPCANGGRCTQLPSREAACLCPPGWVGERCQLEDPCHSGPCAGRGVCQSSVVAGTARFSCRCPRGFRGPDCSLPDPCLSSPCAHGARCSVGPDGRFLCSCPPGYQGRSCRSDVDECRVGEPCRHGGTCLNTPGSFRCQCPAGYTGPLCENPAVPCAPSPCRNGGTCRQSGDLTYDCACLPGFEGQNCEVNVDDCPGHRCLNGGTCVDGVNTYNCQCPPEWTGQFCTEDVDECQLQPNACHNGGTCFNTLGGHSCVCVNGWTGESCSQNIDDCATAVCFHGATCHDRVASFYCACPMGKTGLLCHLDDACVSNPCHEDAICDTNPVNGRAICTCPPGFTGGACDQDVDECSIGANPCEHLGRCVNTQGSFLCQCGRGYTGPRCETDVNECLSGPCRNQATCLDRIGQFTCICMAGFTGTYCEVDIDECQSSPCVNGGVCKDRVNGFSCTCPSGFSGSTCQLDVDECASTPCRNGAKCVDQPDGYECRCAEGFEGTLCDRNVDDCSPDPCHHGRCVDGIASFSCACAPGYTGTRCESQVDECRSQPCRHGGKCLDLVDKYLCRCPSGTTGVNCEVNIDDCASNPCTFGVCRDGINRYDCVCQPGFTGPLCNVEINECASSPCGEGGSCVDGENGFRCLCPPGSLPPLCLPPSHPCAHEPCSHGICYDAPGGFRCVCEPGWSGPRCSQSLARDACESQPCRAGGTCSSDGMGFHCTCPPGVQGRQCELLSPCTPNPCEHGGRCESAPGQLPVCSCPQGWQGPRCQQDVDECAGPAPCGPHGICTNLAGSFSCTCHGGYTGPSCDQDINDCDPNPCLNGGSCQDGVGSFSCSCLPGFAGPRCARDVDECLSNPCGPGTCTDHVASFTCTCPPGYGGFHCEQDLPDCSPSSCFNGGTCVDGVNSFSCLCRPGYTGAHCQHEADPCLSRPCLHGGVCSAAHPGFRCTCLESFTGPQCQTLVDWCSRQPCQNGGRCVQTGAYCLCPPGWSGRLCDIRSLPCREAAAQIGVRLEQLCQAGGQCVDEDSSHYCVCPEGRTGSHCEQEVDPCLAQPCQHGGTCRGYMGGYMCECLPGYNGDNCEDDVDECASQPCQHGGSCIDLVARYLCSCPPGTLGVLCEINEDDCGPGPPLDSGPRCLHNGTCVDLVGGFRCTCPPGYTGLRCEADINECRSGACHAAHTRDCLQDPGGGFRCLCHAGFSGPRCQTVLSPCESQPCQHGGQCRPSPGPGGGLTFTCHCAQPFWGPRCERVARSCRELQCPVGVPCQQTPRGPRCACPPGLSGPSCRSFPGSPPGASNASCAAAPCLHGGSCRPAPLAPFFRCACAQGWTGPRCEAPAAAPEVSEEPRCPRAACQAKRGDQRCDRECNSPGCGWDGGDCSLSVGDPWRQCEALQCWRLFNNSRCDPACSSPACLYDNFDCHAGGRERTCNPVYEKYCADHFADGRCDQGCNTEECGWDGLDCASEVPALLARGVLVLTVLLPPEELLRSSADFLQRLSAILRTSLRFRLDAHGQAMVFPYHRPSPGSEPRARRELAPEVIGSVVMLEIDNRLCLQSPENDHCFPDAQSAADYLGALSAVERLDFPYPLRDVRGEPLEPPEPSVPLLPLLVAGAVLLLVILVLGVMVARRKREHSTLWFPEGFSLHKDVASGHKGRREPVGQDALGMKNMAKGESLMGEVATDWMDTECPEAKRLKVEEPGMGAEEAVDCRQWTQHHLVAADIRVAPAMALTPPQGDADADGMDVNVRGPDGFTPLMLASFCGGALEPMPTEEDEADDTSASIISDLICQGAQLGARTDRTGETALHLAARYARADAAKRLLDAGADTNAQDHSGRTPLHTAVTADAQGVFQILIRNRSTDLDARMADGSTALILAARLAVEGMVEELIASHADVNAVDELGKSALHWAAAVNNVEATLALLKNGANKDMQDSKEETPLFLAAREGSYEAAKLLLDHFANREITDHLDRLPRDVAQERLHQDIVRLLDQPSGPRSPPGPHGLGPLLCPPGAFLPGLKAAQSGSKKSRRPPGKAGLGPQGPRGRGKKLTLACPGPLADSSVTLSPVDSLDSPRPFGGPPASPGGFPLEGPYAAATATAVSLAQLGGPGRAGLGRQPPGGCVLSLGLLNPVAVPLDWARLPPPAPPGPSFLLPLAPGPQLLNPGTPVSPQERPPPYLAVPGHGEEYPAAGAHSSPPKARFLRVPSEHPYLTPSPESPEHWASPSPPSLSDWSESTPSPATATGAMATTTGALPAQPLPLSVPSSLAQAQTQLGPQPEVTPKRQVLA

With `COCCn1c(C(=O)N(C)C)cc2c1C[C@H]1CN(C(=O)c3ccccc3)[C@@](Cc3ccc(F)cc3)(C(=O)OC)[C@@H]21`, the composite z-score in test [1] is 0.0294; in test [5] it was 3.05; in test [7], 0.214; in test [8] it was -0.3; in [9], 0.328; in [10], 0.0492. Also, the composite z-score is 0.205 in test [11]; 1.15 in [12]; 0.843 in test [13]; 0.61 in [15]; 0.397 in test [16]; -0.0331 in test [17]. The figures for the composite z-score in test [18], in test [19] and in test [20] were 0.126, -0.567 and 0.692, respectively. Further, the z-score is 0.296 (inactive) in test [2]; 0.75 (inactive) in test [3]; 0.247 (inactive) in test [4]; 0.782 (inactive) in test [6]; -1.12 (inactive) in test [14].

Turning to `Cn1c2c(c3ccccc31)C(=O)C1NC2C=CC1(C)C(=O)OCc1ccccc1` (stereo not given), the composite z-score in test [1] was 0.417; in [5], 3.1; in test [7], -0.0097; in [8], -2.04; in test [9] it was -0.258; in test [10], -0.264. Moreover, the composite z-score in test [11] is 1.15; in test [12], 0.347; in test [13] it was 1.26; in test [15] it was -0.667; in test [16], -0.788; in [17], -1.57. In addition, the composite z-score in test [18] is -1.58; in test [19], -2.53; in [20], 0.674. For the same compound, the z-score was -0.566 (inactive) in [2]; 0.35 (inactive) in test [3]; -0.233 (inactive) in test [4]; -1.01 (inactive) in [6]; 0.167 (inactive) in test [14].

As to `C=C[C@@H](C)[C@@H](OC(=O)Nc1ccc(OC)cc1)c1ccc(O)c2ccccc12`, the composite z-score in test [1] was 0.906; in test [5] it was 1.15; in test [7] it was -0.17; in test [8], 1.15; in [9], 0.514; in [10], -0.116. Moreover, the composite z-score was 1.13 in test [11]; -0.241 in test [12]; -0.576 in test [13]; 0.856 in test [15]; 0.357 in test [16]; 0.762 in [17]. Also, the figures for the composite z-score in test [18], in [19] and in test [20] were 0.723, 0.475 and 1.24, respectively. The z-score in test [2] is -24.7 (active); in test [3] it was -20.9 (active); in test [4], -3.73 (inactive); in test [6] it was 1.02 (inactive); in test [14], -0.0898 (inactive).

Regarding `COC(=O)c1c2oc(c1C(=O)OC)C(=O)N[C@H](Cc1ccccc1)Cn1nncc1C1(CCCCC1)NC(=O)N[C@H](CO)CC2`, the composite z-score in [1] is 0.702; in test [5] it was 1.03; in [7], -0.205; in [8], 0.311; in [9] it was 0.17; in test [10] it was -0.115. Also, the composite z-score in [11] is 0.0465; in test [12] it was 0.026; in test [13], -0.485; in test [15], 0.0778; in test [16], 0.129; in [17] it was 0.0246. In addition, the composite z-score was 0.402 in test [18], 0.452 in [19] and 0.006 in test [20]. Besides, the z-score in test [2] was 0.776 (inactive); in test [3], 0.414 (inactive); in [4] it was -0.178 (inactive); in test [6], 1.17 (inactive); in test [14], -1.46 (inactive).

On to `C=C[C@H](C)[C@H](O)c1ccc(OCCO)cc1`, for which the composite z-score is -0.647 in test [1]; -1.2 in [5]; 0.19 in test [7]; -1.19 in [8]; -1.11 in test [9]; -0.397 in [10]. Also, the composite z-score in test [11] was 0.771; in test [12], -0.564; in test [13] it was 0.883; in test [15], -0.772; in test [16], -1.21; in test [17], -1.58. Further, the composite z-score in test [18] was -0.607; in test [19], -1.97; in test [20] it was -2.79. The z-score was 0.132 (inactive) in test [2]; -0.404 (inactive) in test [3]; -0.539 (inactive) in test [4]; 0.943 (inactive) in test [6]; -0.961 (inactive) in test [14].

Source of the values: PubChem BioAssay.
